# Bioassay records (PubChem)
# N-glyco inh – N-linked glycosylation inhibition | reporter increase, % at 12.5 µM | D54 ERlucT glycosylation luciferase reporter, 24 h; percent of 100 nM tunicamycin response | 360,000 tested, 0.23% active;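 active = mean luciferase reporter signal, scaled so untreated is 0 and the glycosylation-blocking control 100, at or above a set limit in every replicate; inconclusive = mean reaches the limit but not every replicate does; inactive = mean below the limit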;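 also: luciferase carries N-glycosylation sites so blocking glycosylation raises the light; 0% = median of neutral control wells and 100% = median of 100 nM tunicamycin wells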
# MITF TRPM1 inh – MITF TRPM1 promoter inhibition in SK-MEL-5 cells; SK-MEL-5 TRPM1 promoter luciferase, 24 h; inhibition, % at 12.5 µM; 330,000 tested, 0.83% active; AID 488899;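 active = mean inhibition across replicates of 60% or more, whatever share of single replicates reaches that level; inconclusive = some that reach 60%, reason not given; inactive = mean inhibition across replicates below 60%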
# PfHsp90 yeast 2 – inhibits growth of yeast expressing Plasmodium falciparum Hsp90. S. cerevisiae expressing PfHsp90, BacTiter-Glo ATP, 48 h; yeast lacking PDR1 and PDR3 efflux regulators. inhibition, % at 9.4 µM. 310,000 tested, 0.32% active. AID 504621;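 active = every replicate shows inhibition above about 80%, whatever the replicate mean, limit read from the data; inconclusive = mean inhibition reaches the set limit but some replicate falls short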;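 also: 0% = DMSO neutral controls and 100% = 20 µM radicicol positive controls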
# Wnt act – activators of Wnt/beta-catenin signaling; 300,000 tested, 1.2% active; Wnt/beta-catenin reporter cell assay, activator, plate reader; activation, % at 9.35 µM; in the data active = activation above about 30%, passing the limit was not always enough; inconclusive = no clear call, values can overlap the other calls;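 also: 0% = neutral control wells and 100% = positive control wells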
# MITF TRPM1 HTS – increases MITF-driven TRPM1 promoter luciferase signal. SK-MEL-5 TRPM1-promoter luciferase, 24 h; % of positive control, neutral wells = 0. activation, % at 12.5 µM. 300,000 tested, 0.75% active. AID 588334;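 active = mean activation of at least 80% with every replicate also reaching 80%; inconclusive = mean reaches 80% but some replicate falls short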;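 also: 0% = neutral control wells and 100% = parthenolide positive control wells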
# NSD2 inh – inhibitors of human histone methyltransferase NSD2 | NSD2 peptide methylation, AlphaScreen, 120 min | inhibition, % at 12.5 µM | 310,000 tested, 0.54% active | AID 743445; in the data active = inhibition above about 50%
# Target sequence (O96028 whole entry, looked up): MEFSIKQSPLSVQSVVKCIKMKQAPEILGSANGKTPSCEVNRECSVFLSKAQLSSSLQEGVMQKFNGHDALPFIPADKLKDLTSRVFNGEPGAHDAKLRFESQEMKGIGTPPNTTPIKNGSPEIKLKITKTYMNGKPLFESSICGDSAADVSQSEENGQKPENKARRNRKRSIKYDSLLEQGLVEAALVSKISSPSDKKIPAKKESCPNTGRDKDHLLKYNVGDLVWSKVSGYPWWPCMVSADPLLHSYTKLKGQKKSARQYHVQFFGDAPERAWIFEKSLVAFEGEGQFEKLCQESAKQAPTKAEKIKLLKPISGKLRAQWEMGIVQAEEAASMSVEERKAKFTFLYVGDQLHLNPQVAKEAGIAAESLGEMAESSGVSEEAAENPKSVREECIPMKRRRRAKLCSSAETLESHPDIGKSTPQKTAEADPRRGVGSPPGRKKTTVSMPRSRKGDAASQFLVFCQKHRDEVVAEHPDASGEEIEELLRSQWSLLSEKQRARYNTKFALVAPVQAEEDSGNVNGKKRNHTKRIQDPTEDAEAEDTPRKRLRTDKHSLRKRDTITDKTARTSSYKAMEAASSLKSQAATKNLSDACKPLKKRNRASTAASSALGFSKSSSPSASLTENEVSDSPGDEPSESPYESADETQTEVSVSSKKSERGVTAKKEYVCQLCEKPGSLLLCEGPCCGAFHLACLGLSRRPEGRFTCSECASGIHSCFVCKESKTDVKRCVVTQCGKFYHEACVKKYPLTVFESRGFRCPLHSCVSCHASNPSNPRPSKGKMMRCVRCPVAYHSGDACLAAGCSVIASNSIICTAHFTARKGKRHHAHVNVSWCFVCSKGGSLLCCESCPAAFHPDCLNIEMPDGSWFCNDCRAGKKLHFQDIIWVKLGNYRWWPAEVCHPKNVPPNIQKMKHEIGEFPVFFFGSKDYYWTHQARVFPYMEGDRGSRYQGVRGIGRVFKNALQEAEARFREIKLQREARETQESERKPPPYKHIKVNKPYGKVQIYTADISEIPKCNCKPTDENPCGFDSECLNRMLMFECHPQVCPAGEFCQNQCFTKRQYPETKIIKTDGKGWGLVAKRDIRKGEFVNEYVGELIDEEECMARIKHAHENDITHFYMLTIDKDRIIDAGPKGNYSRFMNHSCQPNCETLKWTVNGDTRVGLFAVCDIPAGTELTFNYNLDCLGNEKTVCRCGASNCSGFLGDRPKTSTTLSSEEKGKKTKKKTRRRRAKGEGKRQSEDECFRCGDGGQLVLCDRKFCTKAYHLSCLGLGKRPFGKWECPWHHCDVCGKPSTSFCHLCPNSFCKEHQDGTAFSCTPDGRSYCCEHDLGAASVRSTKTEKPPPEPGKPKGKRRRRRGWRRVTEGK
# Numbers without * were called inactive; ? = inconclusive; · = no result shown; + = active, no number. Rows were chosen to be rich in hits. Some 2.9% of all compounds tested hit in one or more screens of this group.
SMILES,N-glyco inh,MITF TRPM1 inh,PfHsp90 yeast 2,Wnt act,MITF TRPM1 HTS,NSD2 inh
COc1cc(C(=O)NC2CCN(C)CC2)ccc1Nc1ncc2c(n1)N(C1CCCCC1)CCC(=O)N2C,51.7*,?,-3.9,3.7,-58.7,·
Nc1nc(=S)c2ncn([C@@H]3O[C@H](CO)[C@@H](O)[C@H]3O)c2[nH]1,?,72.0*,-3.3,-1.6,-69.9,·
CCOC(=O)c1sc(NC(=O)Cc2ccc(F)cc2)nc1C,2.7,2.8,·,0.1,-2.6,-1.7
CC(C)Oc1ccc(C(CCN)C2CCCCC2)cc1 (stereo not given),-3.2,87.7*,-3.7,-2.7,-87.1,47.6
O=C(COC(=O)c1ccccc1C(=O)c1ccc(Cl)c([N+](=O)[O-])c1)NC1CC1,12.6,81.1*,-2.2,-21.6,-79.1,-1.1
Cc1onc(-c2ccccc2)c1C(=O)NC1CCCCC1C (stereo not given),0.4,·,·,-0.9,·,2.6
CS(=O)(=O)c1cc([N+](=O)[O-])c(Sc2nc3ccccc3[nH]2)c([N+](=O)[O-])c1,8.5,45.2,1.9,-0.9,-43.9,0.9
Cc1cc(/C=C(\C#N)C(=O)NCc2cccs2)c(C)n1-c1ccccc1F,-7.4,-64.7,11.9,51.7*,64.8,-4.0
O=C1CCCN1CCCNc1ncnc2sccc12,1.7,10.0,-4.0,-1.9,-10.4,-1.4
CC(NC(=O)C12CC3CC(CC(C3)C1)C2)C(=O)N/N=C/C1=C(N2CCOCC2)C(=C\c2cccc([N+](=O)[O-])c2)/CC1 (stereo not given),-1.6,14.1,-5.8,-2.7,-11.7,35.2
CCc1ccc2nc3nc(C)cc(C)c3c(N)c2c1,85.1*,-17.7,-2.6,-0.4,18.3,5.0
Cc1cc(C)c2sc(NC(=O)c3ccc([N+](=O)[O-])o3)nc2c1,44.0*,·,73.7,-1.3,·,·
Cc1ccc(NC(=O)/C=C/c2ccc([N+](=O)[O-])s2)c(C)c1,-19.1,109.2*,-2.2,-7.9,-109.9,-0.1
CC(C)(C)C(=O)NC(=S)Nc1ccc(Cl)c(C(=O)O)c1,0.1,6.3,-15.8,0.4,-4.1,3.4
O=C(CCC1CCCCC1)Nc1ccccc1-c1ccccc1,-1.3,6.9,·,-5.3,-4.8,-4.1
c1ccc(CNc2ncnc3ccccc23)cc1,-7.4,5.3,16.3,-7.9,-6.0,-0.3
Cc1cc(C(=O)CSc2ccc(F)cc2)cc(C)c1OC(=S)N(C)C,-15.5,17.4,23.6,-6.9,-12.4,0.8
Cc1cc2cc(CNC(=O)c3ccc(C)c([N+](=O)[O-])c3)ccc2[nH]1,-2.2,-1.2,162.0*,-4.5,-1.4,·
CN(C)/C=N/c1nc(-c2ccc3c(c2)OCO3)cs1,-2.2,-67.9,5.5,70.9*,76.1,-31.0
Cc1nn(-c2nc3ccccc3s2)c(N)c1-c1ccc(Cl)cc1,0.7,-78.1,10.6,40.6*,79.0,-2.6
CC1CCN(S(=O)(=O)c2cccc(-c3cn4cc(Cl)ccc4n3)c2)CC1,-1.3,9.3,31.4,·,-8.0,0.4
O=C(COc1ccc(Cl)cc1Cl)NNC(=S)NC(=O)c1ccco1,2.2,8.0,-17.3,-0.4,·,-2.2
Cc1[nH]c(=O)[nH]c1C(=O)CCCCC(=O)OCC(=O)Nc1ccccn1,1.8,-16.7,19.3,·,20.2,142.2*
O=C1CN(C(=O)Cn2ncc(Cl)c(Cl)c2=O)c2ccccc2N1,-6.3,92.8*,-24.7,-8.5,-92.0,6.8
N#C/C(=C(/O)c1cccc(F)c1)c1nc2ccccc2s1,-1.6,-57.5,10.2,34.4*,52.3,1.0
SMILES,N-glyco inh,MITF TRPM1 inh,PfHsp90 yeast 2,Wnt act,MITF TRPM1 HTS,NSD2 inh
O=C(OCc1ccc(Cl)c(Cl)c1)c1ccccn1,1.1,-6.4,6.0,·,6.4,-0.3
COc1ccc(NC(=O)c2cc3ccccc3cc2O)cc1,-4.6,-74.7,-0.2,35.0*,79.0,1.5
c1ccc(-c2csc(-c3ccncc3)n2)cc1,1.7,-31.0,2.1,13.4,32.6,-2.9
Cc1ccccc1N=Nc1ccc(O)c2ncccc12,-14.6,76.4*,-33.0,-2.5,-76.1,-1.2
C/C(=C\c1ccc(N)cc1)c1nc2ccccc2[nH]1,-3.3,-84.7,8.0,1.9,?,0.9
CC(=O)c1cccc(N(CC(=O)NCCc2ccccc2)C(=O)c2csnn2)c1,2.6,-14.8,1.7,-1.5,19.2,-0.8
COc1ccc(/C=C/c2ccc3cccc(O)c3n2)c(OC)c1OC,-11.8,-19.1,-60.7,57.3*,16.9,1.6
CCOc1ccc(NC(=O)CSc2nnc(-c3n[nH]c4c3CCC4)n2N)cc1,·,·,·,·,·,-4.6
Oc1ccc(-c2csc(Nc3ccc4c(c3)OCO4)n2)c(O)c1,1.1,-48.6,16.3,45.9*,54.1,·
COc1ccc2[nH]c(=O)c(CNc3ccccc3C)cc2c1,-3.4,-14.8,-7.8,38.9*,16.1,0.7
COc1ccc(-c2cc3ncc(-c4ccccc4)c(N)n3n2)cc1,-4.9,-129.3,11.4,6.1,147.5*,-2.1
CCN=C1NC(c2ccc(F)cc2)C(C(=O)OC)=C(C)N1Cc1ccccc1C(F)(F)F (stereo not given),·,·,·,-4.9,·,·
Cc1cccc(N2CCN(S(=O)(=O)c3c(C)noc3/C=C/N(C)C)CC2)c1C,-2.9,4.1,111.4*,1.1,-0.8,1.9
CC(C)[C@H](NC(=O)OCc1ccccc1)C(=O)N[C@@H](Cc1ccccc1)C1(O)CN(C)C(C(=O)NCc2ccccn2)CO1 (stereo not given in full),·,·,·,·,·,1.0
Cc1ccc(C)c(N2CCN(c3cnn(-c4nc5ccccc5s4)c(=O)c3Cl)CC2)c1,113.7*,-28.7,-0.7,29.5,28.7,-2.0
Cc1ccc(-n2ncc3c2CC(C)(C)CC3NC(=O)c2ccncc2)cc1 (stereo not given),-0.1,13.5,-5.2,0.6,-9.7,-2.6
CCCCN(CC)S(=O)(=O)c1ccc(C(=O)N(CCCN(C)C)c2nc3cc(C)cc(C)c3s2)cc1,-4.0,79.3*,-5.9,-10.7,-76.4,0.4
CC(C)Nc1oc(-c2cccc3ccccc23)nc1C#N,-1.9,-87.4,-12.1,·,85.7*,-5.7
Cc1cc(C(C)(C)CC(C)(C)C)ccc1OCCOCC[N+](C)(C)Cc1ccccc1,?,96.4*,113.1*,-20.4,-96.4,·
CC(=O)c1cccc2c1OC(C)C(=O)N2Cc1ccc(Cl)cc1 (stereo not given),2.9,·,·,-1.3,·,-3.9
Cc1cc(/C=N/NC(=O)c2cccc(F)c2)c(C)n1-c1ccccc1,-13.9,-44.3,-5.1,?,53.5,0.8
COc1ccc2nc(N3CCCCC3)c(C#N)cc2c1,4.1,-61.7,1.1,44.2*,·,2.2
Cc1ccc(O)c(CNc2nccs2)c1,0.8,-9.3,-0.4,2.3,10.2,-2.5
COc1cc(CC(=O)N2CCN(S(=O)(=O)c3ccc(C(C)C)cc3)CC2)cc(OC)c1OC,-1.4,·,·,-0.8,·,-1.6
Cc1ccc(NC(=O)NNC(=O)c2cc3ccccc3cc2O)cc1C,2.4,0.7,-1.0,-0.8,0.4,2.4
